According to PubChem BioAssay (NCI):
Compounds without any hit were thinned out: in the full panel of roughly 83,000, 20% have a hit.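 48-hour exposure, single concentration, 96-well plates; percent growth endpoint where 0 means no net growth. Active: below 10.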 Calls of active or inactive are those of the source.

Columns and labels:
Assay in all cases: NCI-60 one-dose screen, 48 h (100 = growth as untreated, 0 = no growth, -100 = all killed)
Details in all cases: 10 µM unless noted
[1] = system: HCT-15 colon
[2] = system: HT29 colon
[3] = system: SNB-75 CNS
[4] = system: SNB-19 CNS
[5] = system: U251 CNS
[6] = system: PC-3 prostate
[7] = system: SK-MEL-5 melanoma
[8] = system: UACC-62 melanoma
[9] = system: LOX IMVI melanoma
[10] = system: SK-MEL-28 melanoma
[11] = system: SK-MEL-2 melanoma
[12] = system: EKVX NSCLC
[13] = system: SN12C renal
[14] = system: UO-31 renal
[15] = system: TK-10 renal
[16] = system: ACHN renal
[17] = system: CAKI-1 renal
[18] = system: A498 renal
[19] = system: CCRF-CEM leukemia
[20] = system: MOLT-4 leukemia

Measured: growth

C=C(C)[C@@H]1CCC[C@]2(C(=O)OC)CC[C@]3(C)[C@@H](CC[C@@H]4[C@@]5(C)CCCNC(C)(C)[C@@H]5CC[C@]43C)[C@@H]12
inactive: [1] 93.1% | [2] 56.5% | [3] 91.7% | [4] 88.3% | [5] 94.1% | [6] 74.1% | [7] 90% | [8] 87.8% | [9] 97.8% | [10] 94.3% | [11] 94% | [12] 88.2% | [13] 92.1% | [14] 57.7% | [15] 90.4% | [16] 88.2% | [17] 73.3% | [18] 106% | [19] 84% | [20] 76.9%

COc1ccc(-c2cc(-c3ccc(N(C)C)cc3)nc(NC(=O)c3cccnc3)n2)cc1
inactive: [1] 95% | [2] 108% | [3] 99% | [4] 93.2% | [5] 98.9% | [6] 90.3% | [7] 97.1% | [8] 95.1% | [9] 97.1% | [10] 106% | [11] 111% | [12] 96.6% | [13] 97.5% | [15] 117% | [16] 95.6% | [17] 92.6% | [18] 109% | [19] 104%

CC(Cc1cccc2ccccc12)C(N)=O (stereo not drawn)
inactive: [1] 101% | [2] 101% | [3] 98.6% | [4] 104% | [5] 105% | [6] 93.8% | [7] 101% | [8] 98.8% | [9] 101% | [10] 108% | [11] 105% | [12] 104% | [13] 97.2% | [14] 87.3% | [15] 98.7% | [16] 103% | [17] 93.8% | [18] 100% | [19] 97.1% | [20] 99.8%

O=C1/C(=C/c2ccccc2)COc2ccc(O)cc21
inactive: [1] 57.1% | [2] 62.7% | [3] 99.7% | [4] 93.6% | [5] 55.1% | [6] 84.2% | [7] 97.3% | [8] 86.6% | [9] 89.8% | [10] 103% | [11] 104% | [12] 105% | [13] 91.7% | [14] 76.4% | [15] 106% | [16] 101% | [17] 93.5% | [18] 99.5% | [19] 21.5% | [20] 78.6%

COC(=O)[C@@H](Cc1c[nH]c2ccccc12)NC(=O)[C@H](Cc1ccccc1)NCc1ccncc1
inactive: [1] 110% | [2] 87.5% | [3] 93% | [4] 93.3% | [5] 92.7% | [6] 78.5% | [7] 102% | [8] 95.3% | [9] 95% | [10] 122% | [11] 77.7% | [12] 103% | [13] 100% | [15] 98.1% | [16] 109% | [17] 91.9% | [18] 100% | [19] 90.3% | [20] 92.5%

COC(=O)c1cc(-c2cc(OC)c(OC)c(OC)c2)[nH]c1N/N=C/c1c(Cl)cccc1Cl
active: [3] 3.41% | [11] -21.2% | [15] -47.6% | [17] 7.04% | [18] -63.6%
inactive: [1] 60% | [2] 32.4% | [4] 28.5% | [5] 14.1% | [6] 12% | [7] 58.7% | [8] 34.8% | [9] 19.2% | [10] 30.1% | [12] 64.4% | [13] 40.6% | [14] 40.9% | [16] 10.1% | [19] 35.6% | [20] 33.2%

CCNc1nc(-c2ccc(Cl)c(OC)c2)c(-c2ccnc(NCCNS(=O)(=O)c3ccc(Cl)cc3)n2)s1
inactive: [1] 16.7% | [3] 46.1% | [4] 34.2% | [5] 17.3% | [7] 13.5% | [8] 24.6% | [9] 13.9% | [10] 32.3% | [12] 34.9% | [13] 36.1% | [14] 40.8% | [15] 22.5% | [16] 33.7% | [17] 30.4% | [18] 18.6% | [19] 21.4% | [20] 11.2%
active: [2] 5.01% | [6] 9.83% | [11] -30%

O=C(Nc1cccc(Cn2c(=O)[nH]c3ccc(Oc4ncccn4)cc3c2=O)c1)c1cccc(Cl)c1
inactive: [1] 61.3% | [2] 54.8% | [3] 82.2% | [4] 65.3% | [5] 61.9% | [6] 50.3% | [7] 11.4% | [8] 52.1% | [9] 71.4% | [10] 78.8% | [11] 71.7% | [12] 46.3% | [13] 80.1% | [14] 39.6% | [15] 53.3% | [16] 60% | [17] 52.4% | [18] 45.3% | [19] 47.1% | [20] 15.4%

COc1ccc(NC(=O)c2ccc(NC3=C(c4ccc(Cl)cc4)C(=O)NC3=O)cc2)cc1
inactive: [1] 75.1% | [2] 66.7% | [3] 85.7% | [4] 91.8% | [5] 82.3% | [6] 64.3% | [7] 80.8% | [8] 81.6% | [9] 87.7% | [10] 101% | [11] 70.4% | [12] 84.7% | [13] 88.6% | [15] 82.8% | [16] 85.9% | [17] 83.9% | [18] 87.5% | [19] 85.1% | [20] 52.6%

CCN1CCN(C(=O)[C@]23CC[C@@H](C)[C@H](C)[C@@H]2C2=CC[C@@H]4[C@@]5(C)C/C(=C/c6ccncc6)C(=O)C(C)(C)[C@@H]5CC[C@@]4(C)[C@]2(C)CC3)CC1
inactive: [3] 19.5% | [4] 47.3% | [5] 15.2% | [6] 19.3% | [8] 43.1% | [11] 33.5% | [12] 43.7% | [13] 28.1% | [15] 38.7% | [16] 15.2% | [17] 43.6%
active: [1] -53.2% | [2] 1.6% | [7] -12.3% | [9] -95.3% | [10] -45.7% | [14] 9.04% | [18] -10.5% | [19] 5.24% | [20] 0.087%

CC1=NN(c2cccc(Cl)c2)C(=O)/C1=C\C=C\c1ccccc1
active: [1] 5% | [2] -29.5% | [5] -57.4% | [7] 5.05% | [9] -87.9% | [10] -69.7% | [13] 0.408% | [16] -51.3% | [19] 2.35%
inactive: [3] 50.9% | [4] 37.5% | [6] 45.5% | [8] 28.2% | [11] 74.6% | [12] 87.1% | [14] 69.7% | [15] 44.8% | [17] 52.2% | [18] 110% | [20] 28.4%

COc1ccc(/C=C\c2cc(OC)c(OC)c(OC)c2)cc1OCC(=O)Nc1nc2ccccc2s1
active: [2] 1.98% | [7] -64% | [14] 4.73% | [15] 4.64% | [20] 6.31%
inactive: [1] 23% | [3] 30.3% | [4] 43.8% | [5] 13.9% | [6] 31.1% | [8] 28% | [9] 11.5% | [10] 65.4% | [11] 26.7% | [12] 55.8% | [16] 16.9% | [17] 17.6% | [18] 25.1% | [19] 35.3%

COc1ccc(C(=O)/C=C/c2ccc(C)cc2)cc1S(N)(=O)=O
inactive: [1] 22.8% | [2] 45.7% | [3] 82.7% | [4] 14.5% | [5] 17.1% | [6] 50.4% | [7] 82.2% | [8] 61.2% | [9] 28.8% | [10] 98.1% | [11] 87.1% | [12] 81% | [14] 37.4% | [15] 73.1% | [16] 55.8% | [17] 73.6% | [18] 82.7% | [19] 23.7% | [20] 15.9%

O=[N+]([O-])c1ccc(Oc2cccc3c(Oc4ccc([N+](=O)[O-])cc4[N+](=O)[O-])cccc23)c([N+](=O)[O-])c1
inactive: [1] 100% | [2] 97% | [3] 81.6% | [4] 84.7% | [5] 87% | [6] 79.7% | [7] 86.7% | [8] 76.5% | [9] 78.4% | [10] 110% | [11] 90.4% | [12] 77.7% | [13] 74.8% | [15] 119% | [16] 93.4% | [17] 89.2% | [18] 108% | [19] 95.7% | [20] 102%
